Shown are actives, neighbours in structure and some others; about 2.3% of the full set was active somewhere.
Nrf2 inh: blocks Nrf2 signaling; Potency, µM (series often up to 46 µM), for the others: at the highest dose activity change, negative = inhibition, actives largely listed as inhibitors; 360,000 compounds, 2.1% hits; AID 504444; A549 ARE-Fluc reporter, luciferase luminescence, 18-24 h; further: potency means the concentration at half of the fitted maximal effect; on the % scale 0 is the no-effect control and ±100 the full control effect; nearly all actives have a fitted effect of over 60% in size
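In this cell-based qHTS, ARE-driven firefly luciferase in A549 cells reports Nrf2 activity; the luminescent signal after BugLite lysis is the measured value, with a prior CellTiter-Fluor read for cell health.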
Nrf2 ARE act: Nrf2 pathway activation; AREc32 ARE-luciferase reporter (MCF7-derived line), luminescence, 24 h; Potency, µM (highest dose often 46.1 µM), without a hit: top-dose activation, actives largely listed as activators; 410,000 compounds, 0.31% hits; AID 624171; further: potency means the concentration at half of the fitted maximal effect; % of control where 0% means no effect; nearly all actives have a fitted effect of over 65% in size
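AREc32 cells carrying an ARE-driven firefly luciferase, 1000 cells/well in OPTI-MEM with 5% FBS, dosed after overnight attachment and incubated 24 hr at 37 deg C. Steady-Glo luminescence read after 30 min at RT.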
IL-2 act: activates IL-2 in a cell-based reporter assay; AID 652025; IL-2 activation reporter assay, cell-based qHTS; stimulated with anti-CD3/CD4/CD28 beads; in transgenic mouse T cells; activation, % (series mostly up to about 46 µM); 360,000 compounds, 0.065% hits; in the data active means activation above about 50%; inconclusive means mostly about 30% to 49%; further: 0% is about no effect
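Readout: EGFP and DsRed signals by fluorescent plate cytometry. Unstimulated transgenic mouse T cells received compound 60 min before antibody-bead stimulation, then incubated 18 h at 37 degrees C.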
A549 viability: counter-screen for Nrf2 inhibitors: cytotoxicity in A549 cells; A549 ARE-Fluc cells, CellTiter-Fluor viability, 18-24 h; 390,000 compounds, 0.16% hits; AID 504648; Potency, µM (top dose mostly 46 µM), inactives show at the highest dose activity change, negative = cytotoxicity, actives largely listed as inhibitors; further: potency means the concentration at half of the fitted maximal effect; on the % scale 0 is the no-effect control and ±100 the full control effect
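Cytotoxicity counterscreen: CellTiter-Fluor fluorescence was measured in A549 ARE_Fluc cells after 18-24 h of compound exposure in a concentration series. The subsequent BugLite luminescent read reports ARE-luciferase activity.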
The depositor's hits bear a star; ? = inconclusive; . = no result shown; [ ] = dose if it differs, or a comment. Unless noted, the call rests on the fitted dose curve; in most records, active means well fitted curve in the direction sought with a large enough effect; inconclusive means small, poorly fitted or top-dose-only effect, or another doubt; inactive means no such curve, though single readings can be large; an effect the other way counts as inactive or inconclusive.

SMILES | Nrf2 inh | Nrf2 ARE act | IL-2 act | A549 viability
Cc1nc2ccc(NS(=O)(=O)c3ccccc3F)cc2s1 | ? | 1% | 0 | 0%
Cc1nn2c3c(cnc2c1-c1ccc(F)cc1)C(=O)CC(c1ccccc1)C3 (stereo not given) | -19% | -1% | . | 4%
Cc1ccc2cc(C#N)c(NCCNC(=O)C3CC3)nc2c1C | 7.3µM* | 0% | 1 | -19%
CN(CC(=O)Nc1cc(S(=O)(=O)N2CCCC2)ccc1Cl)Cc1cccs1 | 26µM* | 1% | 0 | -8%
COc1cc(SC)ccc1C(=O)Nc1ccccn1 | ? | 13µM* | 0 | -10%
CC(=O)N1CCN(Cc2nc3cc(NC(=O)COc4cccc(C)c4)ccc3n2C)CC1 | 23µM* | 0% | 0 | -5%
CC(C)Oc1ccc(CNC(=O)c2ccc3nc(SCc4ccc(F)cc4)n(C)c3c2)cc1 | 11% | 1% | . | 2%
Cn1c(=O)c2[nH]c(COc3ccccc3)nc2n(C)c1=O | -20% | 3% | 2 | 22%
COc1ccc(N(CC(C)C)S(=O)(=O)c2nnc(NC(=O)c3cccs3)s2)cc1 | 21µM* | 1% | . | -14%
NS(=O)(=O)Nc1c(Br)cc(Br)c2cccnc12 | -2% | . | . | 1%
Cc1cc2c(s1)c1cnn(Cc3c(Cl)cccc3Cl)c(=O)c1n2C | 4% | . | . | -7%
CC(=O)Nc1cc[n+](CC(=O)c2ccc(Cl)cc2)cc1 | 23µM* | 1% | 1 | -2%
O=C(NCc1nnc2c3ccccc3c(-c3ccccc3)nn12)c1ccc(Cl)cc1 | 21µM* | 3% | -5 | ?
O=C(Cc1ccccc1)Nc1ccc2oc(-c3cccnc3)nc2c1 | -3% | 1% | 1 | -14%
Cc1ccc(NC(=O)Cn2c(=O)n(Cc3ccc4c(c3)OCO4)c(=O)c3ccc(C(=O)NC4CCCCC4)cc32)cc1 | 8% | 0% | . | 2%
O=c1oc2ccccc2c(O)c1/C=C1\C=Nc2ccccc21 | 6% | 13% | 0 | -8%
CC(C)c1ccc(NC(=O)CCn2c(=O)c3cccn3c3ccccc32)cc1 | 10µM* | 4% | . | -12%
CC1(C)CC(=O)C2=C(C1)OC1=C(C(=O)CC(C)(C)C1)C2c1ccc(O)cc1O | . | -3% | -4 | 18µM*
COc1ccc(OC2CCN(S(=O)(=O)c3ccc(OC)c(OC)c3)CC2)cc1 | 16µM* | 0% | -4 | -15%
Cc1cc(C)n2nc(-c3ccc(Cl)cc3)cc2n1 | ? | 14µM* | 1 | 8%
Cc1cc(C)cc(NC(=O)C2CCN(S(=O)(=O)c3cn(C)cn3)CC2)c1 | . | -1% | . | 1%
CC(=C/c1ccccc1)/C=N/NC(=O)c1cnccn1 | 12% | 0% | -1 | -6%
CCCCCCCC[n+]1c(C)n(-c2ccccc2)c2ccc(NC(C)=O)cc21 | 12µM* | 0% | -7 | -12%
COc1ccccc1NS(=O)(=O)c1cc(NC(=O)c2ccc(Cl)nc2)ccc1Cl | 23µM* | 0% | -1 | ?
COc1ccc(NS(=O)(=O)c2ccccc2C(=O)O)cc1 | 5% | . | . | 10%
SMILES | Nrf2 inh | Nrf2 ARE act | IL-2 act | A549 viability
CCCN1CNc2c(c(=O)[nH]c(=S)n2CCc2cc(OC)ccc2OC)C1 | -11% | . | . | ?
Cc1ccc2nc(N(CCCN(C)C)C(=O)c3ccc(S(=O)(=O)N4CCc5ccccc5C4)cc3)sc2c1 | 21µM* | 15% | -1 | ?
COc1cccc(NC(=O)NCCCSC2CCCCC2)c1 | -25% | 0% | 0 | -3%
CCOC(=O)c1c(NC(=O)c2cc3n(n2)C(C(F)(F)F)CC(c2cccs2)N3)sc(C)c1C (stereo not given) | -14% | 0% | 0 | -14%
O=C(/C=C/c1ccc(O)cc1)c1ccc(NC2=C(N3CCCCC3)C(=O)c3ccccc3C2=O)cc1 | 15µM* | 6% | 0 | ?
Cn1nc(C(F)(F)F)c(/C=N/OC(=O)c2ccccc2)c1Cl | -11% | -1% | -2 | -2%
CCc1ccc(-c2cc(C(=O)N3N=C(C(F)F)CC3(O)C(F)F)c3ccccc3n2)cc1 (stereo not given) | 21µM* | 4% | 0 | 23µM*
COC1=CC(=Cc2c(N)n3nc(CC(=O)N4CCCCC4)sc3nc2=O)C=C(OC)C1=O | 3% | 0% | 85* | ?
Oc1cccc(C=NNc2ccccn2)c1 | -2% | 13µM* | -2 | -1%
Cc1ccc(NS(=O)(=O)c2cccc(C(=O)O)c2)cc1C | ? | . | . | 4%
CC(C)(C)OC(=O)N1CCC(c2c(C(=O)NCc3cccc(Cl)c3)cnn2-c2ccc(F)cc2)CC1 | -86% | 5% | . | -14%
CCS(=O)(=O)c1ncc(Cl)c(C(=O)N(Cc2ccccc2)Cc2ccco2)n1 | 23µM* | ? | . | 16µM*
O=C(Nc1cccc(S(=O)(=O)c2cccc(NC(=O)C3CC3)c2)c1)C1CC1 | 8.2µM* | 0% | -2 | -7%
O=C(NC1CCCCC1)C(c1cccnc1)N(C(=O)CCl)c1ccc(F)cc1 (stereo not given) | 18µM* | ? | -1 | -21%
O=C(Nc1cccc(S(=O)(=O)NC2=NCCC2)c1)c1ccccc1 | -20% | -1% | -1 | 0%
COc1ccc(-n2ncc(C(=O)N3CCN(c4ccccn4)CC3)c2C2CCN(C(=O)OC(C)(C)C)CC2)cc1 | -1% | 0% | . | 11%
Cc1[nH]c2ccc(C(=O)Nc3ccncc3)cc2c1C | 12µM* | 4% | 1 | -3%
Cc1ccc(-c2csc(NC(=O)CCNC(=O)c3ccccc3Cl)n2)cc1 | 23µM* | 7% | -5 | -6%
Cc1cc(C)c(NC(=S)NCCCSC2CCCCC2)c(C)c1 | 21µM* | -1% | -3 | -3%
CCOc1ccc(NC(=O)CC2C(=O)N(c3ccc(Cl)cc3)C(=O)N2Cc2cccs2)cc1 (stereo not given) | -19% | 1% | . | -12%
COC(=O)c1ccccc1-c1ccc(/C=N/NC(=O)c2cc3ccccc3o2)o1 | -26% | 0% | -1 | 0%
CCC(C)NS(=O)(=O)c1ccc(S(=O)(=O)N2CCCC3(CCCCC3)C2)cc1 (stereo not given) | 21µM* | 0% | -4 | -22%
COC(=O)c1ccc(Cn2cnc3c(cnn3-c3ccc(C)c(C)c3)c2=O)o1 | 23µM* | 0% | 0 | -15%
O=C(Nc1ncc(Cc2ccccc2)s1)C1CCN(C(=O)c2ccco2)CC1 | 21µM* | . | . | -11%
O=C(O)c1ccc2c3c(ncnc13)-c1ccccc1C2=O | 2.6µM* | 13% | 0 | 3.3µM*
O=C(NCCc1ccc(Cl)cc1)C(=O)NCC(c1ccc2c(c1)OCO2)N1CCOCC1 (stereo not given) | . | -1% | . | 10%

Assay outcomes: PubChem, National Center for Advancing Translational Sciences (NCATS)
